In the library only some 2.4% were active in any assay of this set; here they are far more common.
NOD2-RIPK2 inh: inhibitors of human NOD2-RIPK2 interaction | 0.38% of 360,000 active | AID 624267 | inhibition, % at 4.98 µM | CHO BLA complementation NOD2-RIPK2, CCF4 ratio | O43353; in the data active = inhibition above about 21%;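 note: 0% = vehicle only and 100% = reference blocker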
HSF1 inh: HSF1 inhibition; 0.77% of 300,000 active; NIH3T3-HGL HSE-luciferase, MG132-induced, luminescence 8 h; hits give low values; activity change, negative = inhibition, % at 7.5 µM (by protocol); AID 2098;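 active = more than half of replicate wells show activity change below -50%, luminescence cut by over half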;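 note: luciferase reports HSF-1 transcriptional activity via heat shock element; 0% = median of DMSO wells and -100% = zero luminescence signal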
TLR4-MyD88 BLA: inhibitors of human TLR4-MyD88 binding; 0.18% of 200,000 active; inhibition, % at 8.4 µM; HeLa CL3-4 TLR4/MyD88 BLA complementation, FRET ratio; AID 861; O00206+Q99836; in the data active = inhibition above about 25%;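 note: 0% = vehicle and 100% = reference inhibitor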
Target sequence (O00206 whole entry, looked up): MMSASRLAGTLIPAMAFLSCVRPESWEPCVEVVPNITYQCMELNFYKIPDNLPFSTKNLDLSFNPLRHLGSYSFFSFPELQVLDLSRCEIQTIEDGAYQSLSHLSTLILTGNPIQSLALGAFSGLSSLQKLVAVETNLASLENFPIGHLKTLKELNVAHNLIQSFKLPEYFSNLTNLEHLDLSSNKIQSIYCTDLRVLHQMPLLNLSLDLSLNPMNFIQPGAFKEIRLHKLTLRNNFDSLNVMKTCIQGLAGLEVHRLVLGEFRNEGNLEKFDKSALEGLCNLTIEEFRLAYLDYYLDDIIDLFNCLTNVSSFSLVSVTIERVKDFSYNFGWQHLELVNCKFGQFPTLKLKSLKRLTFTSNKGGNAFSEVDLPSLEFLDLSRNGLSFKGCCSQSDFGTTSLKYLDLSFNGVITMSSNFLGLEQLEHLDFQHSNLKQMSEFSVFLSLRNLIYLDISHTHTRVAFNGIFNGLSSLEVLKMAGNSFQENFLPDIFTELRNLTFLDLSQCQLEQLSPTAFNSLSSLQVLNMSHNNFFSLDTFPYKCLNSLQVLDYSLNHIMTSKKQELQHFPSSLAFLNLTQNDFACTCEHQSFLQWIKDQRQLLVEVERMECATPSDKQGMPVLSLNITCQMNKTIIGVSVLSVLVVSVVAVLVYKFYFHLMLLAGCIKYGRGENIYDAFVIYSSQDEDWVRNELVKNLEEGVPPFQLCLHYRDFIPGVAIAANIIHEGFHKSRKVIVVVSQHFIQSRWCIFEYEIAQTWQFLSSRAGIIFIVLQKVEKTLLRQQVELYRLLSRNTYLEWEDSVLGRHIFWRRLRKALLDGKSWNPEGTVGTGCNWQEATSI
Target sequence (Q99836 whole entry, looked up): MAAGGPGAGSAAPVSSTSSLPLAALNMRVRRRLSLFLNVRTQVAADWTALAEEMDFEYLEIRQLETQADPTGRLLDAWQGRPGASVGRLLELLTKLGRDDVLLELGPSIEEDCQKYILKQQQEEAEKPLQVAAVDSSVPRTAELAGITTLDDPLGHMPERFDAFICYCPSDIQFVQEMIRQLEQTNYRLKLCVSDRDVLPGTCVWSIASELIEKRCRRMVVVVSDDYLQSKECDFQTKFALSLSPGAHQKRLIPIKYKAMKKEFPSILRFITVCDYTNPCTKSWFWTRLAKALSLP
TLR9-MyD88 block: blocks human TLR9 binding to MyD88; Q9NR96+Q99836; CHO BLA complementation TLR9-MyD88, CCF4 FRET ratio; inhibition, % at 4.98 µM; 0.21% of 340,000 active; AID 504734;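 active = inhibition above the mean over all tested compounds plus 3 SD, cut at about 21% in these data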;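 note: 0% = DMSO only wells and 100% = clavulanate BLA inhibitor control wells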
HSF-1 act: increases HSF-1 driven luciferase reporter signal; NIH3T3-HGL HSF-1 luciferase reporter, MG132, 8 h; 100% = twice DMSO control signal; 1.7% of 300,000 active; activation, % at 9 µM;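 active = mean replicate activation of at least 50% with a set share of replicates each reaching 50%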;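 note: 0% = median of the neutral control wells and 100% = twice that signal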
Numbers without * were called inactive.

Results for CC(=O)Nc1cccc(-c2ccnc3c2CC(C(=O)Nc2cccc(Oc4ccccc4)c2)O3)c1 (centres undefined) ?
NOD2-RIPK2 inh: 1

What do the screens show for `Cc1ccc(C(=O)Nc2cccc(Oc3ccccc3)c2)o1`?
NOD2-RIPK2 inh: 3; HSF1 inh: 22; TLR4-MyD88 BLA: -2; TLR9-MyD88 block: -3; HSF-1 act: 58*

What do the screens show for `Cc1ccc(-c2cnc3c(c2)C(=O)N([C@H](C)CO)C[C@@H](C)[C@@H](CN(C)C(=O)Cc2ccccc2)O3)cc1`?
NOD2-RIPK2 inh: -15; TLR9-MyD88 block: 3

How did O=C(c1ccc(Cl)c(Cl)c1)c1cc(-c2ccccn2)c(N2CCOCC2)s1 do in these assays?
NOD2-RIPK2 inh: 24*; HSF1 inh: 13; TLR4-MyD88 BLA: 22; TLR9-MyD88 block: 11; HSF-1 act: 40

How did O=C(NCc1nnc(SCc2ccc(F)cc2)n1-c1ccccc1)C12CC3CC(CC(C3)C1)C2 do in these assays?
NOD2-RIPK2 inh: 9; HSF1 inh: 31; TLR4-MyD88 BLA: -5; TLR9-MyD88 block: -2; HSF-1 act: 62*

Results for Cc1ccccc1NC(=S)c1nc2ccccc2[nH]1 ?
NOD2-RIPK2 inh: -4; HSF1 inh: 33; TLR4-MyD88 BLA: -11; TLR9-MyD88 block: 3; HSF-1 act: 67*

What do the screens show for `CCn1nnc(NC(=O)c2sc3ccccc3c2Cl)n1`?
NOD2-RIPK2 inh: 5; HSF1 inh: 43; TLR4-MyD88 BLA: 4; TLR9-MyD88 block: 8; HSF-1 act: 74*

Results for CNC(=O)C1(C)CCN1C(=O)Cc1ccc(C(C)C)cc1 (centres undefined) ?
NOD2-RIPK2 inh: 0

What do the screens show for `O=C(NC1CCCCC1)C(c1ccco1)N(C(=O)c1csnn1)c1ccc(Cl)cc1` (centres undefined)?
NOD2-RIPK2 inh: -1; HSF1 inh: -89*; TLR9-MyD88 block: -13; HSF-1 act: -90

How did COC(=O)C1=C(C)NC(C)=C(C(=O)OC)C1c1ccc(-c2cc(Cl)ccc2Cl)o1 do in these assays?
NOD2-RIPK2 inh: -3; HSF1 inh: 13; TLR4-MyD88 BLA: 10; TLR9-MyD88 block: 5; HSF-1 act: 15

How did Cc1ccccc1SCC(=O)N/N=C/c1ccc(F)cc1 do in these assays?
NOD2-RIPK2 inh: 1; HSF1 inh: -2; TLR9-MyD88 block: -2; HSF-1 act: 36

How did Cc1nc2ccccn2c1C(=O)/C=C/c1ccc(F)cc1 do in these assays?
NOD2-RIPK2 inh: -1; HSF1 inh: 175; TLR4-MyD88 BLA: 5; TLR9-MyD88 block: -1; HSF-1 act: 200*

How did Cc1ccc(C(C)(O)CS(=O)(=O)Cc2ccccc2Cl)cc1 (centres undefined) do in these assays?
NOD2-RIPK2 inh: -9; HSF1 inh: 51; TLR9-MyD88 block: -4; HSF-1 act: 112*

What do the screens show for `Fc1ccc(Br)cc1C1C=C(c2cccnc2)Nc2ncnn21` (centres undefined)?
NOD2-RIPK2 inh: 49*; HSF1 inh: -4; TLR4-MyD88 BLA: -6; TLR9-MyD88 block: 24*; HSF-1 act: -12

Results for Cc1cc(C)nc(N/N=C/c2ccccc2OCc2ccc([N+](=O)[O-])cc2)n1 ?
NOD2-RIPK2 inh: -16; HSF1 inh: 3; TLR4-MyD88 BLA: -6; TLR9-MyD88 block: -2; HSF-1 act: 20

How did Nc1c(C2CCCCC2)c(=O)on1C(=O)c1ccccc1 do in these assays?
NOD2-RIPK2 inh: 0; TLR9-MyD88 block: -12

Results for Cc1ccc2nc(-c3ccc4c(c3)OCCO4)cc(C(=O)O)c2c1 ?
NOD2-RIPK2 inh: 4; HSF1 inh: 15; TLR4-MyD88 BLA: 7; TLR9-MyD88 block: -2; HSF-1 act: 52*

What do the screens show for `CNC(=S)NNC(=O)COc1ccccc1C`?
NOD2-RIPK2 inh: -2; HSF1 inh: 15; TLR4-MyD88 BLA: -7; TLR9-MyD88 block: 7; HSF-1 act: 57*

How did Nc1nc(CCl)nc(Nc2cccc3ccccc23)n1 do in these assays?
NOD2-RIPK2 inh: -2; HSF1 inh: -77*; HSF-1 act: -79

Results for CC1(C(=O)Nc2cnc3ccccc3c2)CCN1Cc1ccccc1OC(F)F (centres undefined) ?
NOD2-RIPK2 inh: 3

How did Cc1cc(C)cc(NC(=O)C(=O)NCCCN2CCCC2=O)c1 do in these assays?
NOD2-RIPK2 inh: -4; HSF1 inh: 21; TLR9-MyD88 block: -4; HSF-1 act: 24

Results for C#CC[N+]1(CC#Cc2ccccc2)CCCCC1 ?
NOD2-RIPK2 inh: 2; HSF1 inh: 49; TLR4-MyD88 BLA: 0; TLR9-MyD88 block: -7; HSF-1 act: 82*

Results for Brc1ccc(C2=CC(c3ccco3)n3nnnc3N2)cc1 (centres undefined) ?
NOD2-RIPK2 inh: -7; HSF1 inh: -3; TLR9-MyD88 block: -5; HSF-1 act: 19

What do the screens show for `COc1ccc(/C=C2/SC(=O)N(CCNC(=O)C3CC(=O)N(Cc4ccccc4)C3)C2=O)cc1` (centres undefined)?
NOD2-RIPK2 inh: 6; TLR9-MyD88 block: 8

Results for N#C/C(=C/c1ccc(Br)o1)C(N)=S ?
HSF1 inh: -2; HSF-1 act: 8

Results for O=C(COC(=O)c1cccc(-n2cnnn2)c1)c1ccc(F)c(F)c1 ?
NOD2-RIPK2 inh: 1; TLR9-MyD88 block: 3

Results for CCCCSC1=C(C#N)C(c2ccccc2C)CC(=O)N1 (centres undefined) ?
NOD2-RIPK2 inh: -8; HSF1 inh: -59*; TLR4-MyD88 BLA: -6; TLR9-MyD88 block: -1; HSF-1 act: -67

What do the screens show for `CCOc1ncccc1C(=O)Oc1ccc2c(c1)OCO2`?
NOD2-RIPK2 inh: 1; HSF1 inh: -6; TLR4-MyD88 BLA: -4; TLR9-MyD88 block: -3; HSF-1 act: -13

How did O=C1CC(c2ccc(O)c(O)c2)Oc2cc(O)cc(O)c21 (centres undefined) do in these assays?
NOD2-RIPK2 inh: 6; HSF1 inh: 9; TLR9-MyD88 block: -1; HSF-1 act: 15

What do the screens show for `Cc1ccc(C(=O)Nc2nnc(C3CCCCC3)s2)o1`?
NOD2-RIPK2 inh: 5; HSF1 inh: 37; TLR4-MyD88 BLA: -5; TLR9-MyD88 block: -4; HSF-1 act: 68*

What do the screens show for `COc1ccc2occ(C(=O)c3ccc(N)cc3)c2c1`?
NOD2-RIPK2 inh: 4; HSF1 inh: 14; TLR9-MyD88 block: 9; HSF-1 act: 11

Results for c1cnc(SCCOc2ccc3c(c2)CCC3)nc1 ?
NOD2-RIPK2 inh: -16; HSF1 inh: 26; TLR4-MyD88 BLA: -5; TLR9-MyD88 block: 6; HSF-1 act: 57*

What do the screens show for `COc1ccccc1CN(C)C(=O)c1cccc(S(=O)(=O)N2CCc3ccccc3C2)c1`?
NOD2-RIPK2 inh: -1; TLR9-MyD88 block: -16

Bioassay records deposited in PubChem BioAssay by several laboratories.
